In PubChem BioAssay (Tox21) one finds Potency and outcome data, which are given here for 7 compounds.

SMILES strings stand for the structures. Values without a mark were called inactive. Inconclusive results are not listed. Calls of active or inactive are those of the source. Unless noted, the call rests on the fitted dose curve.

Test [1] can be described thus: Nuclear factor erythroid 2-related factor 2/antioxidant responsive element (Nrf2/ARE) small molecule agonists: qHTS cell viability counter screen in human keratinocytes (AID 1919968; active means well fitted curve in the direction sought with a large enough effect in the repeat runs; an effect the other way counts as inactive or inconclusive; further: nearly all actives have a fitted effect of over 55% in size; further: potency means the concentration at half of the fitted maximal effect). The procedure, abridged: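 In human HaCaT keratinocytes stably expressing an ARE-driven luciferase, compound exposure lasted 23 h at 37 C under 5% CO2. Viable cells are quantified with a protease-based fluorogenic reagent (CellTiter-Fluor) read 1 h after addition.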
A general note: Quantitative high-throughput screening tests each substance at several concentrations.

Test [2] in a line: Nuclear factor erythroid 2-related factor 2/antioxidant responsive element (Nrf2/ARE) small molecule agonists: luciferase reporter gene qHTS assay in human keratinocytes (AID 1919969). Further: nearly all actives have a fitted effect of over 35% in size. Further: potency means the concentration at half of the fitted maximal effect. On the technique in general: A reporter such as luciferase makes a cellular process visible.
The target of test [3] is Gonadotropin-releasing hormone receptor (Homo sapiens) (UniProt P30968). The test can be described thus: Human gonadotropin-releasing hormone receptor (GnRHR) small molecule agonists, calcium flux assay in GnRHR-HEK293 cells (AID 1920063). Further: nearly all actives have a fitted effect of over 35% in size. The procedure, abridged:
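Intracellular calcium rise is the read-out: engineered human GnRHR HEK293 cells, dye-loaded, are exposed to DMSO-dissolved compounds and fluorescence at Ex/Em 480/540 is tracked for 3 min.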
For orientation: Calcium flux is commonly read through the fluorescence of an indicator in the cells.

Test [4] deals with KiSS-1 receptor (Homo sapiens) (UniProt Q969F8). The test can be described thus: Human kisspeptin (KISS1R) small molecule agonists, calcium flux assay in KISS1R-HEK293 cells (AID 1920064; active means well fitted curve in the direction sought with a large enough effect in the repeat runs; an effect the other way counts as inactive or inconclusive). The procedure, abridged: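 Concentration-response testing used 15 concentrations in triplicate on human KISS1R-expressing HEK293 cells. Calcium-dependent fluorescence (Ex/Em 480/540) was followed kinetically for 3 min after compound transfer.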

Test [5] is described as follows: G protein-coupled receptor (GPCR) small molecule agonists, calcium flux assay: HEK293 wild type cell line counter screen (AID 1920065). The procedure, abridged: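 Fluorescence intensity signals activation. After overnight (18 h) culture and a 1 h calcium dye load at 37 C, compounds are added by pin tool and the plate read at 480/540 nm for 3 min in 1 s steps.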
Test [6] in a line: p53 small molecule agonists, cell-based qHTS assay with human liver microsomes (AID 1963577).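 Further: p53 response element beta-lactamase reporter cells with liver microsomes plus NADPH.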 The procedure, abridged: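 Steps: plate p53RE-bla cells, incubate 5 h at 37 C; add compound in DMSO; add microsomes (0.5 mg/mL final) and NADPH (0.5 mg/mL final); incubate 16 h at 37 C; add LiveBLAzer, 2 h RT; read fluorescence.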
Test [7] can be described thus: p53 small molecule agonists, cell-based qHTS assay with rat liver microsomes (AID 1963578). The procedure, abridged:
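Metabolic activation is supplied by rat liver microsomes with NADPH (each 0.5 mg/mL final). p53RE-bla cells incubate with compound 16 h at 37 C; reporter activity is measured by LiveBLAzer fluorescence.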

Test [8] can be described thus: p53 small molecule agonists, cell-based qHTS assay with rat liver microsomes: qHTS cell viability counter screen (AID 1963580). Further: nearly all actives have a fitted effect of over 45% in size. Further: potency means the concentration at half of the fitted maximal effect. The procedure, abridged:
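Cytotoxicity counter screen: intracellular ATP measured by CellTiter-Glo luminescence in the same wells as the beta-lactamase reporter read, on HCT-116 p53RE-bla cells exposed 16 h at 37 C to compounds with rat liver microsomes and NADPH, each 0.5 mg/mL final.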

A short description of test [9]: p53 small molecule agonists, cell-based qHTS assay: qHTS cell viability counter screen (AID 1963581). Further: nearly all actives have a fitted effect of over 45% in size. Further: potency means the concentration at half of the fitted maximal effect. The procedure, abridged:
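Luminescence from CellTiter-Glo, reflecting ATP content, serves as the cytotoxicity measure; it is taken after the 2 h reporter substrate step in HCT-116 p53RE-bla cells dosed for 16 h at 37 C.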

A short description of test [10]: p53 small molecule agonists, cell-based qHTS assay (AID 1963582; active means well fitted activation curve with a large enough effect in the signal ratio in the repeat runs, not every such curve was filed as active; the % refers to the signal ratio). The procedure, abridged:
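After plating, p53RE-bla cells sat 5 h in the incubator; compounds or DMSO vehicle were pinned in; a 16 h incubation at 37 C followed; FRET substrate was added and, 2 h later at RT, fluorescence was measured.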

Test [11] addresses 5-hydroxytryptamine receptor 2A (Homo sapiens) (UniProt P28223). The test can be described thus: 5-hydroxytryptamine receptor 2A (HTR2A) small molecule antagonists, cell-based qHTS assay (AID 1963586). Further: nearly all actives have a fitted effect of over 45% in size. Further: potency means the concentration at half of the fitted maximal effect. The procedure, abridged: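 CHO cells stably expressing human HTR2A were plated for 18 h at 37 C, then loaded with calcium dye for 1 h. Compounds were preincubated 5 min at room temperature before DOI (4 nM solution) was added. Kinetic fluorescence was read for 3 min.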

For test [12] the target is unchanged. Description: 5-hydroxytryptamine receptor 2A (HTR2A) small molecule agonists, cell-based qHTS assay (AID 1963587). Further: nearly all actives have a fitted effect of over 30% in size. The procedure, abridged: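 CHO cells stably expressing human HTR2A, plated 18 h, loaded with calcium dye 1 h at 37 C. Agonist mode: compounds added and intracellular calcium fluorescence recorded kinetically for 2 min at 1 sec intervals.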
Test [13] addresses Muscarinic acetylcholine receptor M1 (Homo sapiens) (UniProt P11229). The test can be described thus: Cholinergic receptor muscarinic 1 (CHRM1) small molecule agonists, cell-based qHTS assay (AID 1963589). Further: nearly all actives have a fitted effect of over 35% in size. The procedure, abridged: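 Fluorescent calcium dye reports M1 activation in stably transfected CHO cells. Compounds, 15 concentrations, added after 1 h dye loading at 37 C; kinetic reading at 1 sec intervals.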

The nature of test [14]: cAMP Responsive Elements (CRE) small molecule agonists, cell-based qHTS assay (AID 1963590). The procedure, abridged:
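Compound exposure lasted 3 h at 37 C/5% CO2 in CRE-bla HEK 293T cells grown in assay medium with 10% dialyzed FBS and 25 mM HEPES. Reporter signal came from LiveBLAzer B/G FRET substrate, 2 h, room temperature.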

The nature of test [15]: cAMP Responsive Elements (CRE) small molecule antagonists, cell-based qHTS assay (AID 1963591; active means well fitted inhibition curve with a large enough effect in the signal ratio in the repeat runs, not every such curve was filed as active; the % refers to the signal ratio). The procedure, abridged:
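Stimulation used NKH477 at a final 0.25 uM for 3 h in compound-treated CRE-bla HEK293T cells, seeded 18 h beforehand. Reporter activity was measured with LiveBLAzer B/G FRET substrate after 2 h at room temperature.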

Test [16] concerns the target Beta-2 adrenergic receptor (Homo sapiens) (UniProt P07550). The test can be described thus: Adrenergic beta2 receptor (ADRB2) small molecule antagonists, cell-based qHTS assay (AID 1963592). Further: series mostly up to about 92 µM; nearly all actives have a fitted effect of over 50% in size. The procedure, abridged:
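Assay format: CHO-ADRB2 cells, 18-20hr seeding at 37C/5% CO2, then compound plus 1nM isoproterenol agonist mix for 0.5hr RT. Homogeneous time-resolved fluorescence cAMP detection after 1hr, expressed as 665/615 nm ratio.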

In test [17] the target is D(2) dopamine receptor (Homo sapiens) (UniProt P14416). The test can be described thus: Dopamine D2 receptor (DRD2) small molecule agonists, cell-based qHTS assay (AID 1963594). Further: nearly all actives have a fitted effect of over 35% in size. The procedure, abridged:
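HEK293 cells stably expressing human DRD2, pre-treated with PDE inhibitor Ro20-1724 (0.1 mM final) and compound 10 min at room temperature, then stimulated with NKH477 (200nM […]) for 30 min. cAMP read by HTRF (665/620 nm).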

The target of test [18] is Muscarinic acetylcholine receptor M1 (Homo sapiens) (UniProt P11229). Description: Cholinergic receptor muscarinic 1 (CHRM1) small molecule antagonists, cell-based qHTS assay (AID 1963588). Further: nearly all actives have a fitted effect of over 40% in size. Further: potency means the concentration at half of the fitted maximal effect. The procedure, abridged:
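Compounds were tested at 15 concentrations in three independent runs. Dye-loaded CHRM1-CHO cells were exposed 5 min at room temperature before stimulation by acetylcholine added at 50nM. Intracellular calcium was read kinetically on FDSS for 3 min.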

The target in test [19] is D(2) dopamine receptor (Homo sapiens) (UniProt P14416). The test can be described thus: Dopamine D2 receptor (DRD2) small molecule antagonists, cell-based qHTS assay (AID 1963595; active means well fitted inhibition curve with a large enough effect in the signal ratio in the repeat runs, with a control signal flat; the % refers to the signal ratio). The procedure, abridged:
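Human DRD2 antagonist qHTS measuring cAMP by HTRF. The cells are exposed to compound for 10 min, then to NKH477 (200 nM) and quinpirole (12 nM) for 30 min at RT, with Ro20-1724 (0.1 mM) present throughout.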

Chain of 5-hydroxytryptamine receptor 2A (Homo sapiens) (P28223 whole entry, looked up): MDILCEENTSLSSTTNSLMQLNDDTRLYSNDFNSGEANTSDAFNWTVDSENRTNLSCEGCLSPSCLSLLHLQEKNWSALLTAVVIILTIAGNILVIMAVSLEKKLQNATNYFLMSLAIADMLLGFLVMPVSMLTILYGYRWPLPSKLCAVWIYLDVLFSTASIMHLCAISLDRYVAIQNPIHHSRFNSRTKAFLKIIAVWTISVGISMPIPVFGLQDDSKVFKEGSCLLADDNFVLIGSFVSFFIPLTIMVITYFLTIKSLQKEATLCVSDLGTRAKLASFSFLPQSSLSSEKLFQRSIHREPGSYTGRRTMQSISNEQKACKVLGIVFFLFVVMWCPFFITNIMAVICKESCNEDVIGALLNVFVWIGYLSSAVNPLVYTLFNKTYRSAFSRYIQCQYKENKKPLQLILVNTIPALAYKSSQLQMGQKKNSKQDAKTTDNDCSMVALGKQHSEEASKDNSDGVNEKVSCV
Chain of Muscarinic acetylcholine receptor M1 (Homo sapiens) (P11229 whole entry, looked up): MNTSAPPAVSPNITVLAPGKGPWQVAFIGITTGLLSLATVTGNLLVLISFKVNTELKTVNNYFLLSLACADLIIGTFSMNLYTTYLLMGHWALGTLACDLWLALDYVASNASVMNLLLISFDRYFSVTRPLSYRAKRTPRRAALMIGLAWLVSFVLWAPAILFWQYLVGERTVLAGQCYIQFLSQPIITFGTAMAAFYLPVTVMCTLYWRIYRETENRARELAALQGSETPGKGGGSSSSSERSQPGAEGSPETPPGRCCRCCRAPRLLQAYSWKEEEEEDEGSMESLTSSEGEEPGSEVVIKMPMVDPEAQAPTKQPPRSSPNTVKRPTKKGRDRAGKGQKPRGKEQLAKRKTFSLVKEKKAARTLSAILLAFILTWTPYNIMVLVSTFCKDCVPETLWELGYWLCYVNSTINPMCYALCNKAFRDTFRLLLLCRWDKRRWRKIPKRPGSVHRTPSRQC
Chain of Beta-2 adrenergic receptor (Homo sapiens) (P07550 whole entry, looked up): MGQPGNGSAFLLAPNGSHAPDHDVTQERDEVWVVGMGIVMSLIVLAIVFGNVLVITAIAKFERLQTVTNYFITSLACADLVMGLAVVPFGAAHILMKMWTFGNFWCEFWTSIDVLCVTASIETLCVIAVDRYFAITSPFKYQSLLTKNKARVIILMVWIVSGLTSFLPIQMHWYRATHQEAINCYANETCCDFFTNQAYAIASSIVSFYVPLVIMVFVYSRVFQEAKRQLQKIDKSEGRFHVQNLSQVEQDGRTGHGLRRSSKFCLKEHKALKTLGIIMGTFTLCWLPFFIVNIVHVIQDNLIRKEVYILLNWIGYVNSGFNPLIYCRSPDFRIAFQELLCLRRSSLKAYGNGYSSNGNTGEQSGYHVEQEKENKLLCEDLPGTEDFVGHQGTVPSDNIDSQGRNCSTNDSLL
Chain of D(2) dopamine receptor (Homo sapiens) (P14416 whole entry, looked up): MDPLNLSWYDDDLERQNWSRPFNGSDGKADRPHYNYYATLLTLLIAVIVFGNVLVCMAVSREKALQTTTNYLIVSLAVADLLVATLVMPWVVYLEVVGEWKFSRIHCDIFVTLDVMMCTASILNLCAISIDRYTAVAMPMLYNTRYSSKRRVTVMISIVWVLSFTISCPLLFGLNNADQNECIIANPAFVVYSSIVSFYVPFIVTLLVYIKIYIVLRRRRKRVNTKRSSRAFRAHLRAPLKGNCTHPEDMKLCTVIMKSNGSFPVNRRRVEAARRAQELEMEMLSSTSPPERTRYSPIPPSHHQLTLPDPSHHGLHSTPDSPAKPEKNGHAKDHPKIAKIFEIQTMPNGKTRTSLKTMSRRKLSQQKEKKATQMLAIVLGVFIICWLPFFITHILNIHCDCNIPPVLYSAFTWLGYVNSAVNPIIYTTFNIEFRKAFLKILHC
Chain of Gonadotropin-releasing hormone receptor (Homo sapiens) (P30968 whole entry, looked up): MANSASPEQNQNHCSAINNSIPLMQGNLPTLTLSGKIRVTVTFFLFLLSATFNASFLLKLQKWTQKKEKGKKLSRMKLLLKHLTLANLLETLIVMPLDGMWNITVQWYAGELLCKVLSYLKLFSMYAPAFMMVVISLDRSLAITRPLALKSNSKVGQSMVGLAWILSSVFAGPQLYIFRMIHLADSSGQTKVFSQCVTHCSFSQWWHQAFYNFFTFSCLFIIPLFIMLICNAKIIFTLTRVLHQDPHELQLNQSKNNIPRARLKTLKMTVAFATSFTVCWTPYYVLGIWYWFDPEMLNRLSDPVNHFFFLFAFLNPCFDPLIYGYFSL
Chain of KiSS-1 receptor (Homo sapiens) (Q969F8 whole entry, looked up): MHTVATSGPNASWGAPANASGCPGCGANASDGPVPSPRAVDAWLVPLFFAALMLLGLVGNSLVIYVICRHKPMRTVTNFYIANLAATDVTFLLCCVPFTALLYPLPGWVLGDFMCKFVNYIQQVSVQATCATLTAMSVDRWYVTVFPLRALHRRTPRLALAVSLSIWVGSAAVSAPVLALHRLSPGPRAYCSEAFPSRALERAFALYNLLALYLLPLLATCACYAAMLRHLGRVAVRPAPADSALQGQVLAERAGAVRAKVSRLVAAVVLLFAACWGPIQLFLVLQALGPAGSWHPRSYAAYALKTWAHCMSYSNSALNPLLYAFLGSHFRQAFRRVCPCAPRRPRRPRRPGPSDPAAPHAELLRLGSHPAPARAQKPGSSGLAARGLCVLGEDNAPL

As to `CCCCCCCCCC(=O)OCC`, the Potency entry in test [1], in test [2], in test [3], in [6], in test [7] and in test [8] was “inactive” in each case. In addition, the Potency entry in test [9], in [10], in test [11], in test [12], in test [13] and in test [14] was “inactive” throughout. The Potency result in test [15], in test [16] and in [17] was “inactive” in each case. Besides, the outcome in test [4] and in test [5] was inactive.

In the case of `Nc1c2c(nc3ccccc13)CCCC2O` (stereo unspecified), the Potency entry in [1], in test [2], in [3], in test [6], in test [7] and in [8] was “inactive” in each case. The Potency result in test [9], in test [10], in test [11], in [18], in test [13] and in test [14] was “inactive” each time. Further, the Potency result in test [15], in test [16], in [17] and in test [19] was “inactive” in each case. In addition, the result in test [4] and in [5] was inactive.

Consider `Cc1nc(-c2ccc(Cl)cc2)oc1COC(C)(C)C(=O)O`, for which the Potency result in [1], in test [2], in [3], in test [6], in test [7] and in [8] was “inactive” in each case. The Potency result in [9], in test [10], in [11], in test [12], in [18] and in [13] was “inactive” each time. For the same compound, the Potency result in [15], in test [16], in test [17] and in [19] was “inactive” each time. Moreover, the outcome in test [4] and in test [5] was inactive.

Take `[Cl][Sc]([Cl])[Cl]`: the Potency entry in [1], in test [2], in test [3], in test [6], in [7] and in [8] was “inactive” each time. Also, the Potency result in [9], in test [10], in test [11], in test [12], in test [18] and in [13] was “inactive” in each case. The Potency result in test [14], in test [15], in [16] and in [19] was “inactive” each time. For the same compound, the outcome in test [4] and in test [5] was inactive.

Consider `COc1ccc2[nH]c(S(=O)Cc3ncc(C)c(OC)c3C)nc2n1` (stereo unspecified), for which the Potency result in [1], in test [3], in test [6], in test [7], in test [8] and in test [9] was “inactive” throughout. Also, the Potency entry in test [10], in [11], in test [13], in test [15], in [16] and in test [17] was “inactive” each time. Also, in [19], the Potency entry is “inactive”. Further, the Potency in test [2] is 21.1 µM (active). The outcome in test [4] and in test [5] was inactive.

Take `CCN(CC)c1ccc(C(=C2C=CC(=[N+](CC)CC)C=C2)c2ccc(S(=O)(=O)O)cc2S(=O)(=O)[O-])cc1`: the Potency in test [1] is 24.3 µM (active); in [8] it was 18.2 µM (active); in test [9], 9.13 µM (active). For the same compound, the Potency result in test [2], in test [3], in [6], in test [7], in test [10] and in test [11] was “inactive” each time. For the same compound, the Potency result in test [18], in [13], in test [14] and in test [15] was “inactive” throughout. Besides, the result in test [4] and in [5] was inactive.

For the compound `CN(C)CCN(Cc1ccc(Cl)cc1)c1ccccn1`, the Potency result in test [1], in test [2], in test [3], in test [6], in test [7] and in test [8] was “inactive” each time. Further, the Potency entry in test [9], in [10], in test [12], in test [13], in [14] and in test [15] was “inactive” throughout. Further, the Potency result in [16], in test [17] and in test [19] was “inactive” in each case. In addition, the outcome in test [4] and in test [5] was inactive. The Potency in [11] is 8.18 µM (active); in test [18] it was 7.29 µM (active).
